# Laboratory results published in PubChem BioAssay AID504332 (National Center for Advancing Translational Sciences (NCATS), 2011).
# About 31,000 (8.9%) of roughly 350,000 compounds were called active. A call without a number means that no potency is given here. Another 15% or so got no clear call; they are omitted. Calls follow the shape of the dose curve; as a rule, active = well fitted inhibition curve with a large enough effect; inconclusive = small, poorly fitted or top-dose-only effect; inactive = no such curve, though single readings can be large or run the other way. The full list was thinned out, with actives kept by preference.
# Biological target: Histone-lysine N-methyltransferase EHMT2 (Homo sapiens) (UniProt Q96KQ7)
# Sequence (Q96KQ7 913-1193 limits assumed): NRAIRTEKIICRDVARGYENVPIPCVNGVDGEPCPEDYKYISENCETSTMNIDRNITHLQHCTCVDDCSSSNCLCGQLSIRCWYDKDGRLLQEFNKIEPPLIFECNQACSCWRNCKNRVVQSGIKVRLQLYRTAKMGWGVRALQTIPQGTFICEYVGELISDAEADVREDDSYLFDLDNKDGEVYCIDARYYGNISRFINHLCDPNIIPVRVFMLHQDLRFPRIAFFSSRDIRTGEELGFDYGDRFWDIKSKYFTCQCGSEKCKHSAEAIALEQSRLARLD
# Experiment: qHTS Assay for Inhibitors of Histone Lysine Methyltransferase G9a; also: nearly all actives have a fitted effect of over 75% in size
# Conditions: G9a H3K9 monomethylation, AlphaScreen, 2 h; series mostly up to 59 µM
# Method in brief: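 AlphaScreen detection with an anti-monomethyl H3K9 antibody quantified product after a 2 h room-temperature reaction containing 500 nM biotinylated H3K9 peptide, 20 µM SAM and 20 nM enzyme, which had been preincubated 15 min with compound.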
# Potency is read from the fitted curve at half-maximal effect.
Compound,Potency,"activity, negative = inhibition"
CC(C)(C)c1ccc(SCCc2ccncc2)cc1,inactive,–
COC(=O)c1ccccc1N=Nc1c(C)[nH][nH]c1=O,inactive,–
CC(=O)c1cccc(NC(=S)N2CCN(S(C)(=O)=O)CC2)c1,44.7 µM (active),–
COc1ccc(NC(=S)N2CCCC(CO)C2)c(OC)c1 (centres undefined),inactive,–
Cc1ccc(CN2CCN(Cc3ccccc3-c3ccco3)CC2CCO)o1 (centres undefined),inactive,–
COC(=O)c1c(NC(=O)c2ccc(Cl)c(Cl)c2)sc2c1CCCC2,inactive,–
COc1ccccc1N1CCN(S(=O)(=O)CCNC(=O)COc2ccc(F)cc2)CC1,inactive,–
CCN(C(=O)COC(=O)c1c(C)nn(-c2ccccc2)c1Cl)c1c(N)n(Cc2ccccc2)c(=O)[nH]c1=O,–,-45.7% [at 102 µM] (inactive)
O=C(CNC(=O)c1ccc(Cl)cc1Cl)NCC(=O)Nc1ccccc1N1CCOCC1,89.1 µM (active),–
Cc1c(NS(=O)(=O)c2cc(C(=O)NCCc3ccc(F)cc3)cc(Cl)c2Cl)c(=O)n(-c2ccccc2)n1C,inactive,–
C/C(=N\Nc1ncc(Cl)cc1Cl)c1ccc(S(=O)(=O)NCc2ccco2)cc1,inactive,–
COC(=O)c1c(NC(=O)CCCOc2ccccc2)sc2c1CCC(C)C2 (centres undefined),inactive,–
CCc1cc(-c2nnc(SCC(=O)NC3CC3)n2C)cs1,inactive,–
CN(C(=O)CN(CCO)CC(=O)N(C)C(C)(C)Cc1ccccc1)C(C)(C)Cc1ccccc1,inactive,–
CCc1ccc(N(CC)C(=O)CCn2cnc3onc(-c4ccc(F)cc4)c3c2=O)cc1,inactive,–
O=C(/C=C/c1ccc(N2CCOCC2)cc1)c1ccccc1,–,96.9% [at 102 µM] (inactive)
COc1cc(OC)c(C(=O)NC2CCCCCC2)cc1OC,–,13.1% [at 12.7 µM] (inactive)
CCCN(CCC)CCNC(=O)Cn1cnc2sc(C)c(S(=O)(=O)N3CCC(C)CC3)c2c1=O,inactive,–
CCOC(=O)c1cc(-c2ccccc2C)n(Cc2cc(C)no2)n1,–,-5.1% [at 0.501 µM] (inactive)
CCCCc1cc(=O)oc2cc(C)cc(OCc3nn[nH]n3)c12,inactive,–
Cc1ccc2nc(NC(=O)C3CSC4(C)CCC(=O)N34)sc2c1 (centres undefined),39.8 µM (active),–
Cc1cc(OC(C)C(=O)NC2CC(C)(C)NC(C)(C)C2)c2c(C)cc(=O)oc2c1 (centres undefined),–,15.6% [at 102 µM] (inactive)
CCC(C)C(=O)Nc1ccccc1N1CCN(c2ccc(F)cc2)CC1 (centres undefined),inactive,–
Cc1ccc(-n2c(-c3ccc(Cl)cc3)n[nH]c2=S)cc1,1.41 µM (active),–

Compound,Potency,"activity, negative = inhibition"
Cc1ccc(N2CC(C(=O)N3CCC4(CC3)CC(=O)c3ccccc3O4)CC2=O)cc1C (centres undefined),–,6.18% [at 0.501 µM] (inactive)
CC(NCC(=O)Nc1cc(Cl)cc(Cl)c1)c1ccccc1 (centres undefined),–,-0.468% [at 102 µM] (inactive)
CCc1ccc(OCC(=O)N(Cc2ccccc2)C2CCS(=O)(=O)C2)cc1 (centres undefined),inactive,–
CCOc1ccc2[nH]c3nc(SCC(=O)NC4CCCC4)nnc3c2c1,inactive,–
CC(C)NC(=O)CSc1ccccc1C(=O)NCc1ccc2c(c1)OCO2,inactive,–
COc1ccc(CCNC(=O)COC(=O)Cc2cccc(F)c2)cc1,–,5.11% [at 0.501 µM] (inactive)
COc1ccc(/C=N\NC(=O)c2sc(N)nc2C)cc1OC,inactive,–
O=C(O)C1OC(C(=O)O)C2C1C(F)(F)C2(F)F (centres undefined),39.8 µM (active),–
COC(=O)c1ccccc1NC(=O)c1ccc2c(=O)n3c(nc2c1)CCCCC3,inactive,–
O=C(NCCc1c[nH]c2ccccc12)C1CCN(Cc2ccc(Br)cc2)CC1,inactive,–
CCOC(=O)Cn1c(SC)nc2sc3c(c2c1=O)CC(C)(C)OC3,inactive,–
O=S(=O)(c1ccc(NC(=S)NN=C(C2CC2)C2CC2)cc1)N1CCOCC1,1.78 µM (active),–
COc1cc(/C=C2/C(=O)NN(c3ccc(F)cc3)C2=O)cc([N+](=O)[O-])c1O,39.8 µM (active),–
N#Cc1nc(-c2cccc3ccccc23)oc1N,–,2.47% [at 2.33 µM] (inactive)
CCc1ccc(C(=O)NN=C2CCCCCC2)s1,inactive,–
CCCN1CCN(CCCNC(=O)c2ccc3nc(Cc4ccccc4)oc3c2)CC1,inactive,–
COc1ccc(N=C(C)c2sc3ccccc3c2O)cc1,inactive,–
Cc1ccc(-c2nc(-c3ccncc3)no2)c(C)c1,inactive,–
C=CCOC(=O)C1=C(C)NC(SCC(=O)OCC)=C(C#N)C1c1ccc(C)cc1 (centres undefined),–,-0.268% [at 102 µM] (inactive)
Cn1cnc([N+](=O)[O-])c1Sc1n[nH]c(N)n1,inactive,–
Cc1cccc(-c2nc(SCc3ccc(Br)cc3)n3[nH]c(=O)cc3n2)c1,inactive,–
CCN(CC)CCN(C(=O)c1cccc([N+](=O)[O-])c1)c1nc2ccc(OC)cc2s1,50.1 µM (active),–
O=C(COc1ccc(/C=N/NS(=O)(=O)c2ccccc2)cc1)NCCc1ccccc1,–,-4.68% [at 2.33 µM] (inactive)
Cc1cccc(C(C)C)c1NC(=O)COC(=O)C1CC(=O)N(Cc2ccccc2)C1 (centres undefined),–,7.15% [at 0.501 µM] (inactive)

Compound,Potency,"activity, negative = inhibition"
COc1ccc(NC(=O)CSc2nc(SC)ns2)c(OC)c1,inactive,–
COc1ccc(CNC(=O)C(=O)N2CCC3(CC2)OCCN3S(=O)(=O)c2ccc(C)cc2)cc1,inactive,–
COc1cc(NC(=O)Cn2nc(-c3ccc(C)c(C)c3)ccc2=O)cc(OC)c1,inactive,–
Cc1cc(C)c[n+](-c2nc3ccccc3nc2[N-]S(=O)(=O)c2cccs2)c1,inactive,–
NC(=O)N/N=C\c1cccs1,inactive,–
O=C(Nc1ccc2nc(SCCOc3ccccc3Cl)sc2c1)c1ccco1,inactive,–
CN(Cc1cnccn1)C(=O)c1cc(COc2cccc(C(F)(F)F)c2)on1,inactive,–
Cc1cc(C)c(-c2n[nH]c3c2C(c2ccccc2F)N(CCO)C3=O)c(O)c1 (centres undefined),inactive,–
Cc1cc(C)n(-c2ccc(Cl)c(C(=O)O)n2)n1,inactive,–
CCc1ccc(-c2nc(SCC(=O)NC3CCCC3)n[nH]2)cc1,inactive,–
COc1ccc(C(=O)/C=C/Nc2ccccn2)cc1,inactive,–
CCN(C(=O)Cn1cnc2sc(C)c(S(=O)(=O)N3CCN(c4ncccn4)CC3)c2c1=O)c1ccccc1F,inactive,–
COc1ccc(C(=O)Oc2cc(/C=N/NS(=O)(=O)c3ccc(C)cc3)ccc2OC)cc1,inactive,–
Cc1cccc(C)c1N1CCN(S(=O)(=O)N2CCOCC2)CC1,39.8 µM (active),–
Cc1cc(N=Nc2ccc3ccccc3c2)ccc1O,35.5 µM (active),–
COc1ccc(/C=N/NC(=O)c2ccncc2)cc1CN1CCCc2ccccc21,35.5 µM (active),–
O=S(=O)(N1CCOCC1)N1CCN(c2ccccc2F)CC1,inactive,–
Cc1cc(C)cc(OCC(=O)Nc2nc(-c3ccc(F)cc3)ns2)c1,inactive,–
CN(CC(=O)Nc1cccc(F)c1)C(=O)C1CSC2(C)CCC(=O)N12 (centres undefined),inactive,–
O=C(O)c1cc2c(cc1NC(=O)c1c(F)cccc1Cl)OCCCO2,–,-15.3% [at 102 µM] (inactive)
Cc1ccc(Nc2c(-c3ccc(N(C)C)cc3)nc3nc[nH]n23)cc1,2.51 µM (active),–
CCc1nnc(NC(=O)c2cc(S(=O)(=O)N3CCCCC3)ccc2C)s1,inactive,–
N#Cc1c(-c2cccs2)nc(SCC(=O)c2ccc(Br)cc2)[nH]c1=O,39.8 µM (active),–
COc1cc(C2/C(=C(\O)c3ccc4c(c3)CC(C)O4)C(=O)C(=O)N2c2nnc(C)s2)cc(OC)c1OC (centres undefined),44.7 µM (active),–

Compound,Potency,"activity, negative = inhibition"
Cc1cc(C)cc(NC(=O)CSc2nc3nccnc3c(=O)n2CCc2c[nH]c3ccccc23)c1,inactive,–
O=C(CCN1C(=O)C2CCCCC2C1=O)Nc1ccc(OC(F)F)cc1 (centres undefined),inactive,–
COc1ccc(NC(=O)CSc2nc3ccccc3c(=O)n2C)cc1,–,7.85% [at 0.501 µM] (inactive)
O=C(NCC1CCCO1)c1cc2c(s1)CCCC2 (centres undefined),–,29.8% [at 12.7 µM] (inactive)
O=C(O)CCc1nc2cc(Cl)ccc2n(Cc2ccccc2)c1=O,50.1 µM (active),–
O=C(Cc1ccc(-c2ccccc2)cc1)NC(c1ccccc1)c1ccccc1,7.08 µM (active),–
COc1ccc(NC(=O)c2sc3nc[nH]c(=O)c3c2C)cc1,inactive,–
Cn1cccc1C(=O)NNC(=O)COc1ccc(Br)cc1,–,4.95% [at 0.501 µM] (inactive)
COc1cc(C)ccc1OCCSc1nc2ccc(NC(=O)c3ccc(C)cc3)cc2s1,inactive,–
COc1ccc(CN2CCN(Cc3cn(C)nc3-c3ccccc3)CC2CCO)c(C)c1C (centres undefined),inactive,–
COc1ccc(C(=O)NC(=O)CSc2nnc(-c3ccco3)n2-c2ccccc2)cc1,89.1 µM (active),–
CC(C)C(=O)Nc1ccc(C(=O)NNC(=O)c2cccs2)cc1,inactive,–
COc1ccc(/C=C/C(=O)c2ccc(NS(=O)(=O)c3ccc(C)cc3)cc2)cc1O,inactive,–
CCOC(=O)c1cccc(NS(=O)(=O)c2cn(C)c(C)n2)c1,inactive,–
Cc1cc(C(=O)OC(C)C(=O)NC2CCCCC2C)c(C)o1 (centres undefined),inactive,–
O=C(C1CCN(C2CCN(Cc3cccc4c3OCO4)CC2)CC1)N1CCOCC1,inactive,–
CCOc1ccc(NC(=O)c2ncoc2-c2ccco2)cc1,inactive,–
COc1ccc(C2(C)NC(=O)N(CC(=O)c3ccc4c(c3)OCO4)C2=O)cc1 (centres undefined),inactive,–
CN1C(C(=O)NCc2ccco2)CC2Cn3c(nc4ccccc43)C21 (centres undefined),–,16.2% [at 2.33 µM] (inactive)
OC(COc1ccc2ccccc2c1)CN1CCOCC1 (centres undefined),inactive,–
CCOc1cccc(=O)c2c(C)n(CC3CCCO3)c(C)c12 (centres undefined),70.8 µM (active),–
O=C(Cc1ccc(Cl)cc1)NC1CCS(=O)(=O)C1 (centres undefined),–,28.8% [at 102 µM] (inactive)
